The structures appear in SMILES notation. Records with an inconclusive call do not appear. Unmarked numbers belong to inactive results. Calls of active or inactive are those of the source. Calls follow the shape of the dose curve; as a rule, active = well fitted activation curve with a large enough effect in the main read-out, with a control signal flat (not every such curve was filed as active); inconclusive = small, poorly fitted or top-dose-only effect, or effect the other way, or a change in a side signal; inactive = flat fitted curve, though single readings scatter.
Potency is read from the fitted curve at half-maximal effect.

Sequence of 3',5'-cyclic-AMP phosphodiesterase 4B (Homo sapiens) (Q07343 whole entry, looked up): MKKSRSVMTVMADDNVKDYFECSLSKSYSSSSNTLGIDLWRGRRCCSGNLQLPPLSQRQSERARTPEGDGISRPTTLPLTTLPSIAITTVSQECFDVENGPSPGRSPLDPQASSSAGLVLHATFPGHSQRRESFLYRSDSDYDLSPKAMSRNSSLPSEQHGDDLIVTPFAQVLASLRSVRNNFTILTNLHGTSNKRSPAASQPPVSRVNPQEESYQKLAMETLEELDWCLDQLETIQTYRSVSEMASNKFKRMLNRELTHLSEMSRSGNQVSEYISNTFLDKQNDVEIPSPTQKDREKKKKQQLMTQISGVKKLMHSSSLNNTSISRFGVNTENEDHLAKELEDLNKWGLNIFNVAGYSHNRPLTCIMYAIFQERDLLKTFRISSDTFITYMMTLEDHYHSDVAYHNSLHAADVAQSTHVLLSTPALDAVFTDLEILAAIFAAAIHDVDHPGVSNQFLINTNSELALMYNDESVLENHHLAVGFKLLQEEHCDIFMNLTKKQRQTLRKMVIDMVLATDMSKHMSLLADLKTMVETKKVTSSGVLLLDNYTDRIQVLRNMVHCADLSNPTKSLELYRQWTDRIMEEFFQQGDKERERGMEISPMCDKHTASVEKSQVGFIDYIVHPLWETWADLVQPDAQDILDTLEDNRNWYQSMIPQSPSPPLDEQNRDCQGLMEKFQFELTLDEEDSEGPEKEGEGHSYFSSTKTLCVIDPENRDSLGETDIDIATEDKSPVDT

In this experiment the target is 3',5'-cyclic-AMP phosphodiesterase 4B (Homo sapiens) (UniProt Q07343). The experiment in a line: qHTS Assay for Inhibitors of PDE-IV (AID 607). As to activation (PDE inhibition): % of control where 0% means no effect. To be noted: HEK293 ACTOne CNG channel cells, membrane potential fluorescence; series mostly up to 22.9 µM; activation (PDE inhibition): at the top concentration. The method, boiled down:
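The readout is membrane depolarisation from a cAMP-sensing CNG channel, detected with a potential dye at ex 535/em 590. Cells were HEK293-derived (endogenous PDE-IV) at 1000 cells/well, titrated up to 22.9 uM final.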
(In general: qHTS replaces the single test concentration by a dilution series.)
In the case of `C[C@H](NC(=O)/C(C#N)=C/c1ccc(O)c(O)c1)c1ccccc1`, the “activation (PDE inhibition)” value was -19.3%. As to `CCCn1c(=O)c(C)cn2nc(N)nc12`, the Potency was 151 nM (active). `Cc1nc(N=Nc2ccc(S(=O)(=O)O)cc2S(=O)(=O)O)c(COP(=O)(O)O)c(C=O)c1O`: the Potency entry was “inactive”. Take `CCN(c1nc(N)c(C(=O)N=C(N)N)nc1Cl)C(C)C`: the “activation (PDE inhibition)” value was 21.2%. As to `O=c1cc(-c2ccccc2)[nH]c2nc(Cl)ccc12`, the “activation (PDE inhibition)” value is 11.3%. In the case of `Cc1nc2c(OCc3ccccc3)cccn2c1CC#N`, the Potency entry is “inactive”.

With `COc1cc(CC(=O)O)ccc1O`, the “activation (PDE inhibition)” value is -12.4%. On to `N=C(N)SCCc1cnc[nH]1`, for which the Potency result was “inactive”. In the case of `N=C(N)SCCN`, the “activation (PDE inhibition)” value is 0.583%. Take `CCCOC(=O)c1c(-c2ccccc2)nc(CC)c(C(=O)SCC)c1CCC`: the “activation (PDE inhibition)” value is -17.4%. On the same count and under the same terms, then `Cn1c(=O)[nH]c2ncn(C)c2c1=O`, with -22.3%. With `NCCS(=O)O`, the Potency result was “inactive”. As for `OC1(c2ccc(Cl)cc2)CCN(Cc2c[nH]c3ccccc23)CC1`, the Potency entry is “inactive”. Regarding `Cn1ccnc1`, the “activation (PDE inhibition)” value is -2.58%. For the compound `O=C1Nc2ccc(I)cc2/C1=C/c1cc(Br)c(O)c(Br)c1`, the “activation (PDE inhibition)” value was -21.8%. `CSC(=N)N`: the Potency result was “inactive”. In the case of `CC(=O)NCCc1c[nH]c2ccc(O)cc12`, the “activation (PDE inhibition)” value was 0.877%.

For the compound `CC[N+](CC)(CC)CC(=O)Nc1c(C)cccc1C`, the “activation (PDE inhibition)” value is -11.4%. With `Oc1cc(O)c2c(c1)O[C@H](c1ccc(O)c(O)c1)[C@@H](O)C2`, the “activation (PDE inhibition)” value is 6.1%.

Take `COCc1nc2c([nH]1)c(=O)n(C)c(=O)n2CC(C)C`: the Potency entry is “inactive”. As for `NCCCCN`, the “activation (PDE inhibition)” value is 0.826%. As to `COc1ccc2c(c1)c(CC(=O)O)c(C)n2C(=O)c1ccccc1`, the “activation (PDE inhibition)” value was 7.27%.

With `N=C(N)c1ccc(OCCCCCOc2ccc(C(=N)N)cc2)cc1` (tested in a mixture with another compound), the “activation (PDE inhibition)” value is -9.31%.

Source of the values: PubChem BioAssay (NCATS).
